Sampled rows, rich in hits. Any-hit rate of the full collection: about 7.1%.
ELG1 DNA repair – ELG1-dependent DNA repair inhibition; AID 504467; actives 2.3% (n = 330,000); Potency, µM (top dose mostly 46.1 µM), for the others: at the top dose activity change, negative = inhibition, usual class: inhibitors; HEK293T ELG1-luciferase reporter, luminescence, 16 h; DNA damage induced by 5-fluorouridine; note: % is set by controls: 0 for no effect and ±100 for the full control effect; nearly all actives have a fitted effect of over 55% in size
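Reporter activity after DNA damage by 5-fluorouridine is monitored. Compound-treated cells incubate 16 hr at 37 °C, then ONE-Glo is added for 30 min before luminescence reading.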
MCF10A rerep – DNA re-replication induction in MCF 10a cells; Potency, µM (highest dose often 46.1 µM), for the others: at the highest dose activity, positive = re-replication, actives largely listed as activators; actives 2.9% (n = 350,000); MCF 10A DNA re-replication, Hoechst nuclear intensity, 48 h; AID 624296; note: % of control where 0% means no effect; nearly all actives have a fitted effect of over 50% in size
ELG1 genotoxic – induces genotoxicity in HEK293T cells with luciferase-tagged ELG1; HEK293T ELG1-luciferase reporter, luminescence, 16 h; Potency, µM (titrated, usually from 46 µM), for inactives: at the top dose activity change, positive = activation, most hits filed as activators; actives 1.3% (n = 330,000); note: % of control where 0% means no effect; nearly all actives have a fitted effect of over 60% in size
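ELG1-luciferase HEK293T cells, 2,000/well; compound pinned in; 16 hr, 37 °C, 5% CO2; ONE-Glo, 30 min RT; luminescence on CCD imager.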
SW480 rerep – DNA re-replication induction in SW480 cells; actives 1.8% (n = 340,000); Potency, µM (series often up to 46.1 µM), for inactives: at the highest dose re-replication activation, most hits filed as activators; SW480 DNA re-replication, Hoechst DNA content imaging, 48 h; note: % of control where 0% means no effect; nearly all actives have a fitted effect of over 55% in size
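DNA re-replication was detected as more nuclei of elevated Hoechst intensity after 48 hr exposure to compound (23 nL pinned per well of 250 cells).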
p53 reactivation – re-activators of mutant p53; actives 0.063% (n = 320,000); Potency, µM (highest dose often 92.2 µM), without a hit: top-dose activity change, positive = activation, usual class: activators; AID 504706; H1299 p53-A138V BP100-luciferase reporter, luminescence, 24 h; note: % of control where 0% means no effect; nearly all actives have a fitted effect of over 45% in size
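p53-null H1299 cells stably carrying temperature-sensitive p53-A138V and a BP100-luciferase reporter were pinned with compounds (4-point, 1:5 series) and held 24 hrs at 37 deg C. Luminescence was read 10 min after detection reagent.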
A-T KAP1 phos – potential ataxia-telangiectasia treatment; Potency, µM (highest dose often 57.5 µM), for the others: at the top dose activation, usual class: activators; AID 485349; F2112 A-T fibroblasts, KAP-1 phosphorylation AlphaLISA; neocarzinostatin DNA damage 30 min before lysis; actives 0.19% (n = 320,000); note: % of control where 0% means no effect; nearly all actives have a fitted effect of over 45% in size
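hTERT-immortalized A-T patient fibroblasts (F2112), 500 cells/well in OPTI-MEM, 1% FBS, got compounds for 60 min, then NCS for 30 min at 37C. Lysates were then assayed for phospho-KAP-1 by AlphaLISA (anti-pKAP1 donor, anti-KAP1 acceptor beads), 6 hr at 25C.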
* marks the source's active call; other numbers are inactive results; u = inconclusive; x = not tested or not shown; [ ] = remark or other dose. Calls come from the whole dose curve; as a rule, active = well fitted curve in the direction sought with a large enough effect; inconclusive = small, poorly fitted or top-dose-only effect, or another doubt; inactive = no such curve, though single readings can be large; an effect the other way counts as inactive or inconclusive. Potency is the fitted concentration of half-maximal effect.

SMILES	ELG1 DNA repair	MCF10A rerep	ELG1 genotoxic	SW480 rerep	p53 reactivation	A-T KAP1 phos
COc1ccc(S(=O)(=O)Nc2cccc3ccc(O)cc23)cc1	x	21µM*	x	u	x	x
Cc1nn(CC(=O)NCCN2CCCCCC2)c(=O)c2nn(-c3ccccc3)c(C)c12	13%	-1%	2%	-8%	2%	-1%
COc1ccc(N2CCN(C(=O)CN3c4cccc5cccc(c45)S3(=O)=O)CC2)cc1	u	1%	-10%	-24%	-3%	-2%
CCC(=O)Nc1cccc(NC(=S)NC(=O)c2cc3ccccc3o2)c1	u	u	23µM*	2%	25%	2%
COc1ccc(C(=O)NC2CCN(CC(=O)NCc3ccccc3F)CC2)cc1	6%	u	4%	-2%	-4%	2%
O=C(CSc1ncnc2c1nnn2Cc1ccccc1F)N1CCN(c2ccccc2)CC1	-26%	21µM*	-3%	23%	10%	-2%
COc1ccc(NS(=O)(=O)c2ccc3nc(COc4ccc5ccccc5c4)[nH]c3c2)cc1	23µM*	12%	-6%	u	-23%	4%
O=C(Nc1cccc(S(=O)(=O)C(F)F)c1)c1ccc(Cl)c(S(=O)(=O)N2CCOCC2)c1	7.3µM*	u	-10%	-5%	-6%	0%
CC(=O)NC(Cc1ccccc1)C(=O)Oc1ccc2ccccc2c1 (stereo unspecified)	x	1%	x	4%	x	x
Cc1ccc(-c2ccc(C(=O)NCCCNC(=O)c3cnccn3)o2)cc1Cl	-11%	8%	9%	2%	0%	-3%
CCN(CC)c1ccc(/C=N/N=C(c2ccccc2)c2ccccc2)c(O)c1	-8%	u	-2%	23µM*	-4%	-10%
O=C(O)CCS(=O)(=O)c1nc(-c2cccs2)cc(C(F)(F)F)n1	0%	u	4%	u	17%	-2%
Cc1c(N=Cc2c(O)n(C)c(=O)c3ccccc23)c(=O)n(-c2ccccc2)n1C	-12%	7%	-3%	-7%	0%	0%
Oc1ccc(CNc2ccc(F)cc2)c2cccnc12	u	23µM*	5%	u	25%	-3%
Cc1ccc(C(O)c2nccn2C)o1 (stereo unspecified)	11%	5.8µM*	3%	10%	6%	x
COc1ccc(-n2nc(C(=O)NCC(=O)Nc3cc(Cl)c(OC)cc3OC)c3ccccc3c2=O)cc1	u	0%	-7%	-2%	-3%	-6%
CC1CCC2(CC1)NC(=O)N(NC(=O)c1cc3ccccc3o1)C2=O (stereo unspecified)	-1%	-1%	0%	0%	4%	6%
COc1cccc(/C=C2/CCC(CN(C)C)C2=O)c1 (stereo unspecified)	x	2.3µM*	x	5.8µM*	x	x
CCNc1nc(Sc2ccc(C)cc2)cc(C(F)(F)F)n1	-8%	u	0%	u	-4%	32µM*
Cc1ccsc1C(C(=O)NCc1ccccc1)N(C(=O)c1csnn1)c1ccccc1 (stereo unspecified)	1%	0%	4%	-2%	5%	-2%
CC(C)(C)OC(=O)N(CCc1ccccc1)Cc1ccccc1OCc1ccc(NC(=O)C2CCC2)cc1	x	6.5µM*	x	u	x	x
COc1ccc(NC(=O)c2cncc(Br)c2)cc1S(=O)(=O)N1CCCCC1	15µM*	7%	-8%	2%	-11%	8%
Cc1ccc(CSC2=Nc3ccccc3C3=NC(=O)CN23)cc1	7%	-3%	10%	-94%	4%	-1%
CCOC(=O)C1=CN(Cc2ccco2)S(=O)(=O)N(CC)C1c1cccc(OC)c1 (stereo unspecified)	2%	29%	2%	15%	-7%	7%
CC1(C)Cc2c(sc(NC(=O)c3ccc(C(=O)c4ccccc4)cc3)c2C(N)=O)C(C)(C)N1	u	23µM*	-5%	21µM*	-50%	36%
COc1ccc(CNCCc2ccc(Cl)cc2)cc1OCc1ccccc1	15µM*	21%	-12%	u	4%	-1%
CC[C@H](C)[C@@H](NC(=O)O[C@@H]1C(=O)c2cc(OC)ccc2O[C@H]1c1ccc(OC)c(Br)c1)C(=O)OC	u	-19%	1%	-1%	3%	-13%

Source: PubChem (National Center for Advancing Translational Sciences (NCATS))
